Only some compounds are listed: those with a hit (about 1.3% of all), similar ones and a draw of the others.
eLon inh: inhibitors of E. coli Lon protease | purified E. coli Lon protease, fluorescence polarization | hit rate 0.42% among 360,000 | inhibition, % at 7.94 µM; in the data active = inhibition above about 13%, passing the limit was not always enough;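 note: 0% = enzyme with probe and DMSO and 100% = no enzyme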
MCL1 BIM primary: inhibitors of human MCL1 binding to BIM-BH3 peptide; GST-MCL1 / FITC-Bim-BH3 fluorescence polarization; inhibition, % at 10.9 µM; hit rate 0.68% among 320,000; AID 2057;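 active = inhibition above the mean inhibition of all tested compounds plus 3 SD, set per campaign, cut at about 40% in these data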;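 note: 0% = DMSO wells and 100% = unlabeled Bim-BH3 peptide control; higher means more loss of mP so more displacement of Bim peptide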
Target sequence (Q07820 whole entry, looked up): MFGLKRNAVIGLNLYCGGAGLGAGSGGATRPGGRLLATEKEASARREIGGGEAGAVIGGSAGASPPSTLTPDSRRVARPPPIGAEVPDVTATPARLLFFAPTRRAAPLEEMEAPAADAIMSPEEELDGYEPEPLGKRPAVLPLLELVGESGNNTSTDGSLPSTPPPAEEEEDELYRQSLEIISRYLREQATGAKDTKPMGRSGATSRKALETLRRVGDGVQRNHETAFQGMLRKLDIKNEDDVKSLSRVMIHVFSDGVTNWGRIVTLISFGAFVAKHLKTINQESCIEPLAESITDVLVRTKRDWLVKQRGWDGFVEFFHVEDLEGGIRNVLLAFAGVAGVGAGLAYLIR
Keap1-Nrf2 PPI: inhibitors of human Keap1-Nrf2 protein-protein interaction. Q14145. Keap1 Kelch-Nrf2 peptide fluorescence polarization, 1536-well. inhibition, % at 9.4 µM. hit rate 0.15% among 340,000. AID 504523; in the data active = inhibition above about 12%; inconclusive = no clear call, values can overlap the other calls; inactive = below about 7.3%;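 note: human Keap1 Kelch domain with fluorescein labeled Nrf2 9mer peptide probe; 0% = neutral control wells and 100% = peptide positive control; higher means more block of Keap1 binding to Nrf2 peptide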
GLD-1 RNA inh: GLD-1-TGE RNA interaction inhibition (C. elegans); purified GLD-1 + fluorescein TGE RNA, fluorescence polarization; inhibition, % at 5.96 µM; hit rate 0.44% among 320,000; AID 2280;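 active = percent inhibition above a per-plate cutoff, the plate mean of test compounds plus 3 SD, cut at about 30% in these data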;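 note: 0% = DMSO wells with GLD-1 and probe and 100% = wells lacking GLD-1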
Bcl-xL primary: inhibitors of human Bcl-xL; hit rate 0.7% among 320,000; Q07817; GST-Bcl-xL / FITC-Bim BH3 peptide fluorescence polarization; inhibition, % at 10.9 µM;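 active = inhibition above the mean of all tested compounds plus 3 SD, cutoff set per campaign, cut at about 30% in these data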;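 note: 0% = DMSO wells and 100% = unlabeled Bim-BH3 peptide competitor; inhibitors lower millipolarization by displacing the labeled peptide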
Target sequence (Q07817 whole entry, looked up): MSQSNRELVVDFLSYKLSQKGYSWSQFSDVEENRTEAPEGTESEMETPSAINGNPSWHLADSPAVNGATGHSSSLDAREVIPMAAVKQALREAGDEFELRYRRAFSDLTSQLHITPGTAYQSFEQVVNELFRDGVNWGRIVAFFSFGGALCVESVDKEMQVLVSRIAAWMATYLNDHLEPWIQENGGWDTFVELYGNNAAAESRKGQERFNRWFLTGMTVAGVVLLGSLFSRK
C-LANA FP: inhibitors of KSHV LANA C-terminal domain DNA binding; AID 504423; MBP-C-LANA/FAM-LBS DNA binding, fluorescence polarization; hit rate 0.078% among 340,000; inhibition, % at 9 µM;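 active = highest replicate inhibition at or above 60% at 9 µM, even if other replicates fall short; inactive = all replicates below 60% inhibition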;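 note: 0% = neutral control wells and 100% = 4 µM acridine orange control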
BCLXL inh confirm: counter-screen for MCL1 inhibitors: confirmation of human Bcl-xL inhibitors; shares compounds with MCL1 BIM primary; inhibition, % at 10.9 µM; hit rate 54% among 1,700; GST-Bcl-xL / FITC-Bim BH3 peptide FP binding;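 active = inhibition above a cutoff equal to the mean inhibition of all tested compounds plus 3 SD, cut at about 30% in these data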;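 note: 0% = DMSO wells and 100% = unlabeled Bim BH3 control peptide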
MCL1 inh confirm: MCL1-BIM-BH3 interaction inhibition, confirmation. shares compounds with MCL1 BIM primary. GST-MCL1 / FITC-Bim-BH3 fluorescence polarization. inhibition, % at 10.9 µM. hit rate 61% among 1,700. AID 2168;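 active = inhibition above the average of all tested compounds plus 3 SD, cut at about 40% in these data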;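 note: 0% = DMSO wells and 100% = unlabeled Bim-BH3 control peptide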
The depositor's hits bear a star; u = inconclusive; x = no result given; + = active, no number.

SMILES	eLon inh	MCL1 BIM primary	Keap1-Nrf2 PPI	GLD-1 RNA inh	Bcl-xL primary	C-LANA FP	BCLXL inh confirm	MCL1 inh confirm
O=C(CSc1ccc(-c2ccco2)nn1)Nc1ccccc1	0	7	3	5	9	-1	x	x
CCN1CCc2c(sc(N)c2C#N)C1	-30	59*	-9	-52	58*	4	47*	40*
C=CCN1C(=O)C2(OCCO2)c2cc(C)ccc21	2	40*	-4	8	19	1	4	1
CCCCC1=CC2=CC(=O)C(C)(OC(=O)c3ccco3)C(=O)C2=CO1 (stereo unspecified)	x	49*	x	62*	43*	x	33*	62*
OC(c1ccccc1)C(NCCNCc1ccccc1)c1ccccc1 (stereo unspecified)	-16	x	5	x	x	1	x	x
C=CCn1c(SCC(=O)Nc2ccc3c(c2)CCC3)nc2ccccc2c1=O	4	+	-2	2	-1	-1	6	15
COc1ccc(-n2nc(C(=O)NCC(=O)N3CC(C)CC(C)C3)c3ccccc3c2=O)cc1 (stereo unspecified)	4	3	2	-9	1	-1	x	x
COc1ccccc1NC(=O)Cn1ncc2c1-c1ccccc1OC2	-16	-2	-7	2	3	-1	x	x
CC(=O)Nc1ccc(NC(=O)C(C)OC(=O)C2CCCCC2)cc1 (stereo unspecified)	17	151*	1	21	18	-1	2	9
COC(=O)c1ccc2ccn(CC(=O)NC3CCCCC3)c2c1	-6	49*	-2	24	28	-2	3	-4
CCOC(=O)c1cc2c(=O)n3ccccc3nc2n(Cc2ccco2)c1=NC(=O)c1ccc(OC)cc1	-15	41*	-10	10	27	3	11	-2
Fc1ccc(N2CCN(C3=Nc4cccc5cccc3c45)CC2)cc1	-29	-17	-3	-4	-7	0	x	x
COC/C=C/C1=CC2=CC(=O)C(C)(OC(=O)C3CCCC3)C(=O)C2=CO1 (stereo unspecified)	6	26	-2	20	14	0	x	x
CC(=O)c1c2c3c(cccc3n(C)c1=O)C(=O)c1ccccc1-2	x	96*	x	67*	85*	x	129*	152*
CC1(C(=O)NS(=O)(=O)C2CC2)CCCN(C(=O)c2ccccc2OC(F)(F)F)C1 (stereo unspecified)	-9	x	x	x	x	x	x	x
CCCCCC(=O)Nc1cc(S(=O)(=O)N2CCCCC2)ccc1N1CCCCC1	0	x	-1	x	x	1	x	x
NC(=O)c1cccc(-c2ccnc3c2CC(C(=O)NCc2cccc(Cl)c2)O3)c1 (stereo unspecified)	-1	x	x	x	x	x	x	x
CC1(C(=O)NS(=O)(=O)C2CC2)CCN(C(=O)c2cc3ccccc3s2)C1 (stereo unspecified)	-2	x	x	x	x	x	x	x
O=C1CCCC2=C1C(c1ccc(O)c(O)c1)Nc1ccc3ncccc3c12 (stereo unspecified)	3	50*	-4	7	36*	59	41*	57*
CCCCCCCCOc1ccc(C2OC34CCCCC3C(C#N)(C#N)C2(C#N)C(=N)O4)cc1 (stereo unspecified)	27*	180*	28*	107*	157*	56	107*	124*
COCCCNC(=O)/C(C#N)=C/c1ccc(OCC(=O)O)c(OC)c1	-3	57*	0	7	16	33	20	33
O=C1C(Cl)=C(NC(=O)c2ccccc2)C(=O)C(Cl)=C1NC(=O)c1ccccc1	19	57*	-4	22	36*	-3	54*	57*
Brc1ccc(C2=Nc3cccc4cccc(c34)N2)o1	-7	41*	-3	0	20	1	8	14
Cc1ccc(C(=O)N/C(=C\c2ccc(-c3ccccc3[N+](=O)[O-])o2)C(=O)NCCN(C)C)cc1	2	66*	5	23	56*	10	7	2
Fc1ccc(C2Nc3cccc4cccc(c34)N2)cc1	-5	41*	-6	10	19	1	13	8
SMILES	eLon inh	MCL1 BIM primary	Keap1-Nrf2 PPI	GLD-1 RNA inh	Bcl-xL primary	C-LANA FP	BCLXL inh confirm	MCL1 inh confirm
Cc1ccc(-c2cc(C(=O)Nc3ccccn3)c3ccccc3n2)o1	3	47*	2	9	29	1	32*	69*
Cn1c(=O)[nH]c2cc(Cl)cnc21	5	73*	u	44*	65*	12	59*	69*
C=CCSC1=N/C(=C\C=C\c2ccco2)C(=O)S1	-8	47*	0	0	13	24	3	27
Cc1oc(C(N)=O)nc1-c1ccccc1	9	48*	-1	2	9	-3	6	11
Cc1cc(C)c(NS(=O)(=O)c2ccc3c(c2)NC(=O)CC(=O)N3)c(C)c1	-10	7	0	5	4	-4	x	x
Cc1c(NS(=O)(=O)c2cc(C(=O)NCCN(C)C)ccc2Cl)c(=O)n(-c2ccccc2)n1C	-7	75*	1	-7	17	-1	7	11
Cc1ccc(C2=CC(c3ccc(C)cc3)n3ncnc3N2)cc1 (stereo unspecified)	9	20	1	27	19	0	x	x
COc1ccc(OC)c(CN2CCSCC2)c1	3	x	-2	x	x	3	x	x
CCCCNC(=O)CCn1nc(-c2ccc(C)cc2)c2ccccc2c1=O	-5	8	-2	4	2	2	x	x
Cn1cc(/C=C2\SC(=O)NC2=S)c2ccccc21	1	60*	-5	-5	62*	2	74*	82*
CCN(CC(=O)NCc1cccs1)S(=O)(=O)c1ccc(F)cc1	-5	-2	3	7	1	2	x	x
CCCNc1c(F)c(F)c2c(C)c3ccccc3nc2c1F	60*	125*	4	83*	114*	2	106*	123*
CSc1nc(NCCOCCO)c2sc3nc(-c4ccco4)c4c(c3c2n1)CCC4	-3	69*	-4	-9	23	-2	23	67*
CC(C)N1CCc2c(sc(NC(=S)NC(=O)c3ccccc3)c2C#N)C1	-122	-110	-30	-105	-36	-12	x	x
CCOC(=O)C1CCN(C(=O)c2cc3c(=O)n4ccccc4nc3n2C)CC1	-4	85*	-9	21	67*	-1	-27	-31
O=C(CSc1nnc(CNC(=O)c2ccccc2F)o1)Nc1cccc(C(F)(F)F)c1	3	-3	0	3	-1	0	x	x
O=[N+]([O-])c1ccc2[nH]c(O)c(N=NC(=S)Nc3cccnc3)c2c1	-7	42*	-2	-2	18	1	32*	33
Cc1ccc(N=Cc2cc(Cc3ccccc3Cl)cc([N+](=O)[O-])c2O)c(O)c1	-3	47*	-11	-3	44*	3	7	47*

Assay outcomes: PubChem, several laboratories
